# In PubChem BioAssay (Tox21):
# Unmarked numbers belong to inactive results. Results filed as inconclusive are left out. A call without a number means that no potency is given here. Active and inactive are the calls of the source. Unless noted, the call rests on the fitted dose curve.
# What was measured:
# [1] = target: Thyrotropin receptor (Homo sapiens) (UniProt P16473); experiment: qHTS assay to identify small molecule agonists of the thyroid stimulating hormone receptor (TSHR) signaling pathway (AID 1224843); further: nearly all actives have a fitted effect of over 45% in size; further: potency means the concentration at half of the fitted maximal effect
# Procedure, shortened: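 Steps: seed 800 TSHR-HEK293 cells per well; add test compound and hold 30 min at ambient temperature; dispense cAMP-d2 then anti-cAMP cryptate; incubate 1 h at ambient; measure fluorescence intensity.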
# [2] = qHTS assay to identify small molecule agonists of the hypoxia (HIF-1) signaling pathway - cell viability counter screen (AID 1224844); further: nearly all actives have a fitted effect of over 50% in size
# Procedure, shortened: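 HRE-bla ME-180 cells, 2,000/well in 0.5% dialyzed FBS medium, treated 17 h at 37C with compounds. Viability read in the same wells as the bla reporter, by CellTiter-Glo luminescence after 30 min at room temperature.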
# [3] = qHTS assay to identify small molecule agonists of H2AX (AID 1224845; active means well fitted activation curve with a large enough effect in the signal ratio in the repeat runs, not every such curve was filed as active; the % refers to the signal ratio; further: potency means the concentration at half of the fitted maximal effect)
# Procedure, shortened: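 Wild-type CHO-K1 cells, plated overnight, exposed 3hr at 37C to 15 concentrations (0.76% DMSO final). Lysed, then HTRF anti-pH2AX (S139) cryptate and anti-H2AX-d2 antibodies, 24 hr room temperature; 665/620 nm emission read.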
# [4] = qHTS assay to identify small molecule agonists of the hypoxia (HIF-1) signaling pathway (AID 1224846; active means well fitted activation curve with a large enough effect in the signal ratio in the repeat runs, not every such curve was filed as active; the % refers to the signal ratio)
# Procedure, shortened: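 HRE-bla ME-180 beta-lactamase reporter cells in medium with 0.5% dialyzed FBS, pre-incubated 5 h then exposed to compounds 17 h at 37C, 5% CO2; reporter induction read with CCF4-AM FRET substrate.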
# [5] = qHTS assay to identify small molecule agonists of H2AX - cell viability counter screen (AID 1224847); further: nearly all actives have a fitted effect of over 30% in size; further: potency means the concentration at half of the fitted maximal effect
# Procedure, shortened: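 Compounds tested at 15 concentrations were incubated 3 hr at 37C with wild-type CHO-K1 cells; cellular ATP-based luminescence (CellTiter-Glo) indicated viability.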
# [6] = qHTS assay to identify small molecule antagonists of the estrogen related receptor (ERR) signaling pathway from Tox21 library (AID 1224848; active means well fitted curve in the direction sought with a large enough effect in the repeat runs; an effect the other way counts as inactive or inconclusive; further: nearly all actives have a fitted effect of over 50% in size; further: potency means the concentration at half of the fitted maximal effect)
# Procedure, shortened: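 Luminescent reporter read-out (ONE-Glo) from NTP's ERR cell line after 18 h treatment at 37 C with DMSO-dissolved Tox21 compounds; cells pre-plated 6 h beforehand at 2,000 per well.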
# [7] = qHTS assay to identify small molecule agonists of the estrogen related receptor (ERR) signaling pathway from Tox21 library (AID 1224849); conditions: ERR reporter cell line, ONE-Glo luciferase, 18 h; at 92.4 µM (top of the series) unless noted; further: nearly all actives have a fitted effect of over 15% in size
# Procedure, shortened: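 ERR reporter cells (NTP line) pre-incubated 6 hours at 37 C, then exposed to compounds for 18 hours at 37 C. ONE-Glo luciferase luminescence was read after 30 minutes at room temperature.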
# [8] = qHTS RealTime-Glo MT Cell Viability Assay in HepG2 cells - 24 hour (AID 1224867; active means well fitted curve in the direction sought with a large enough effect in the repeat runs; an effect the other way counts as inactive or inconclusive; further: nearly all actives have a fitted effect of over 50% in size)
# Procedure, shortened: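 HepG2 cells were seeded at 600 cells/well together with NanoLuc luciferase and a cell-permeant prosubstrate, preincubated 5 h at 37 C/5% CO2, then pin-dosed with compounds in DMSO. Nonlytic luminescence from viable cells was read at each time point.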
# [9] = qHTS RealTime-Glo MT Cell Viability Assay in HEK293 cells - 32 hour (AID 1224868; active means well fitted curve in the direction sought with a large enough effect in the repeat runs; an effect the other way counts as inactive or inconclusive; further: nearly all actives have a fitted effect of over 50% in size; further: potency means the concentration at half of the fitted maximal effect)
# Procedure, shortened: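 HEK293 cells were seeded at 600 cells/well together with NanoLuc luciferase and cell-permeant prosubstrate, preincubated 5 h at 37 C/5% CO2, then given compound in DMSO by pintool. Luminescence from viable-cell prosubstrate reduction was read repeatedly over 40 h.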
# [10] = A CellTox Green Cytotoxicity Assay to monitor cytotoxicity in HEK293 cells - 0 hour (AID 1224869; active means well fitted curve in the direction sought with a large enough effect in the repeat runs; an effect the other way counts as inactive or inconclusive; further: nearly all actives have a fitted effect of over 50% in size; further: potency means the concentration at half of the fitted maximal effect)
# Procedure, shortened: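 HEK293 cells, 600/well, were preincubated 5 hours and then exposed to compounds at 37 C for up to 40 hours. A cell-impermeant cyanine dye staining dead-cell DNA was read by fluorescence at 0, 8, 16, 24, 32 and 40 h time points.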
# Sequence of Thyrotropin receptor (Homo sapiens) (P16473 whole entry, looked up): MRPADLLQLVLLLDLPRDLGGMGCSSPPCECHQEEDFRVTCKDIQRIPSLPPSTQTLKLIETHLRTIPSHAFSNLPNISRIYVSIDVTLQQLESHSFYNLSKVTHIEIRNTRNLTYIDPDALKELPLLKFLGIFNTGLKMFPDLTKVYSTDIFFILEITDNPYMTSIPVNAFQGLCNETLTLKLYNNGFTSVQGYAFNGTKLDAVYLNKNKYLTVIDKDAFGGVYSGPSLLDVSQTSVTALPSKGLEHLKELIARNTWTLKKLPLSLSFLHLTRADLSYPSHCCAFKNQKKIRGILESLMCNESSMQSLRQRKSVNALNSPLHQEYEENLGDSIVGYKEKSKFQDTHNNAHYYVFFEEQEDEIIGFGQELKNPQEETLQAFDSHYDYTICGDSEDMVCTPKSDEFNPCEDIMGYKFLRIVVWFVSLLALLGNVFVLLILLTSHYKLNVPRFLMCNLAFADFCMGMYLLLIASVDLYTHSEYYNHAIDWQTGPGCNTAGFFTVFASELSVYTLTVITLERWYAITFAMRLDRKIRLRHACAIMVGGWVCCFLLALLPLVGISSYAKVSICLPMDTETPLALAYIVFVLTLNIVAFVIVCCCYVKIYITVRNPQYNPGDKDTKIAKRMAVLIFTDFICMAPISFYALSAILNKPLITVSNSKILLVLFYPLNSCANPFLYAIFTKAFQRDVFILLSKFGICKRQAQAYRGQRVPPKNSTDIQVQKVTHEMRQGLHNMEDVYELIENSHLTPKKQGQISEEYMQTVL
SMILES,Potency [1],Potency [2],Potency [3],outcome [4],Potency [5],Potency [6],"activity change, positive = activation [7]",Potency [8],Potency [9],Potency [10]
C[N+](C)(C)CCCl,inactive,inactive,inactive,inactive,inactive,inactive,3.38%,inactive,inactive,inactive
CO/N=C(/C(=O)OC)c1ccccc1COc1ccccc1C,inactive,inactive,inactive,inactive,2.84 µM (active),1.54 µM (active),-47.7%,inactive,inactive,inactive
Sc1ccccc1Cl,inactive,inactive,inactive,inactive,inactive,inactive,1.99% [at 42.5 µM],inactive,inactive,inactive
ClC=C(Cl)Cl,inactive,inactive,inactive,inactive,inactive,inactive,-0.0629%,inactive,inactive,inactive
O=C(O)CC(Cl)C(=O)O (stereo not drawn),inactive,inactive,inactive,inactive,inactive,inactive,7%,inactive,inactive,inactive
N#Cc1ccc(Cl)cc1,inactive,inactive,inactive,inactive,inactive,inactive,0.802%,inactive,inactive,inactive
CC1Sc2c(C(=O)O)c(=O)c3cc(F)c(N4CCNCC4)cc3n21 (stereo not drawn),inactive,inactive,inactive,inactive,inactive,inactive,11.7% [at 42.5 µM],inactive,inactive,inactive
CC(=O)[C@H]1CC[C@H]2[C@@H]3CC[C@H]4C[C@](C)(O)CC[C@]4(C)[C@H]3CC[C@]12C,inactive,inactive,inactive,inactive,inactive,inactive,9.6% [at 42.5 µM],inactive,inactive,inactive
Cc1ccc(N)cc1C,inactive,inactive,inactive,inactive,inactive,inactive,19.9% (active),inactive,inactive,inactive
C=C(C#N)CCC#N,inactive,inactive,inactive,inactive,inactive,inactive,0.822%,inactive,inactive,inactive
CCCCCCCCCCOC(=O)c1ccccc1C(=O)OCCCCCCCCCC,inactive,inactive,inactive,inactive,inactive,inactive,1.79%,inactive,inactive,inactive
Clc1cccc(SC2CCNCC2)n1,inactive,inactive,inactive,inactive,inactive,inactive,0.887% [at 42.5 µM],inactive,inactive,inactive
ClCc1cccc(Cl)c1,inactive,inactive,inactive,inactive,inactive,inactive,-9.7% [at 42.5 µM],inactive,inactive,inactive
Clc1ccc(C2(Cn3cncn3)CC(Br)CO2)c(Cl)c1 (stereo not drawn),inactive,inactive,inactive,inactive,112 µM (active),15.3 µM (active),-55.5%,inactive,27.4 µM (active),inactive
C[C@H]1CNCCc2ccc(Cl)cc21,inactive,inactive,inactive,inactive,inactive,inactive,-0.2% [at 42.5 µM],inactive,inactive,inactive
O=[Se]=O,inactive,inactive,inactive,inactive,inactive,30.4 µM (active),-51.4% [at 42.5 µM],inactive,17.3 µM (active),inactive
Clc1cc(C(Cl)(Cl)Cl)cnc1Cl,inactive,inactive,89.8 µM (active),inactive,inactive,inactive,0.0985%,inactive,34.7 µM (active),inactive
Nc1nc(=S)[nH][nH]1,inactive,inactive,inactive,inactive,inactive,inactive,4.5%,inactive,inactive,inactive
C=CC(=O)NCNC(=O)C=C,inactive,inactive,inactive,inactive,inactive,inactive,36.6% (active),inactive,inactive,inactive
CC(Cl)Cl,inactive,inactive,inactive,inactive,inactive,inactive,-9.34%,inactive,inactive,inactive
CCCCN=C=O,inactive,inactive,inactive,inactive,inactive,inactive,1.38%,inactive,inactive,inactive
CC(=O)NC1CCSC1=O (stereo not drawn),inactive,inactive,inactive,inactive,inactive,inactive,1.16% [at 42.5 µM],inactive,inactive,inactive
COc1cc(CC(C)N)cc2c1OCO2 (stereo not drawn),inactive,inactive,inactive,inactive,inactive,inactive,-3.18%,inactive,inactive,inactive

SMILES,Potency [1],Potency [2],Potency [3],outcome [4],Potency [5],Potency [6],"activity change, positive = activation [7]",Potency [8],Potency [9],Potency [10]
N#Cc1cc(I)c(O)c(I)c1,inactive,inactive,inactive,inactive,28.4 µM (active),24.3 µM (active),-66.8%,inactive,,inactive
COc1nn(C(=O)NS(=O)(=O)c2ccccc2OC(F)(F)F)c(=O)n1C,inactive,inactive,inactive,inactive,inactive,inactive,1.4%,inactive,inactive,31.7 µM (active)
O=C(O)COc1ccc(Cl)cc1,inactive,inactive,inactive,inactive,inactive,inactive,1.55%,inactive,inactive,inactive
CCBr,inactive,inactive,inactive,inactive,inactive,inactive,6.77%,inactive,inactive,inactive
C=CC(C)=O,inactive,inactive,inactive,inactive,inactive,inactive,-0.611%,inactive,inactive,inactive
C=CC(=O)OCC(C)C,inactive,inactive,inactive,inactive,inactive,inactive,5.29%,inactive,inactive,inactive
CC(=O)C(C)(C)C,inactive,inactive,inactive,inactive,inactive,inactive,-0.0388%,inactive,inactive,inactive
Cc1ccc2ccccc2c1,inactive,inactive,inactive,inactive,inactive,inactive,-0.842%,inactive,inactive,inactive
CCc1ccc(C(=O)NN(C(=O)c2cc(C)cc(C)c2)C(C)(C)C)cc1,15.4 µM (active),inactive,inactive,inactive,inactive,30.6 µM (active),-56.4%,inactive,inactive,inactive
O=C(NC(=O)c1c(F)cccc1F)Nc1ccc(OC(F)(F)C(F)OC(F)(F)F)c(Cl)c1 (stereo not drawn),inactive,inactive,inactive,inactive,inactive,inactive,-11.9% [at 42.5 µM],inactive,inactive,inactive
CC/C(=N\OC/C=C/Cl)C1=C(O)CC(C2CCOCC2)CC1=O (stereo not drawn),inactive,inactive,inactive,inactive,inactive,inactive,0.742%,inactive,inactive,inactive
CCC(Cl)CCl (stereo not drawn),inactive,inactive,inactive,inactive,inactive,inactive,-1.76%,inactive,inactive,inactive
COC(=O)c1cncn1C(C)c1ccccc1 (stereo not drawn),inactive,inactive,inactive,inactive,inactive,,,inactive,inactive,inactive
C=COC(C)=O,inactive,inactive,inactive,inactive,inactive,,,inactive,inactive,inactive
CC(C)N(C(=O)COc1nnc(C(F)(F)F)s1)c1ccc(F)cc1,inactive,inactive,inactive,inactive,inactive,54.5 µM (active),-34.1%,,,inactive
CCN(C)N=O,inactive,inactive,inactive,inactive,inactive,,,inactive,inactive,inactive
O=S(=O)(Cl)c1ccccc1,inactive,inactive,inactive,inactive,inactive,,,inactive,inactive,inactive
CC(C)(Cl)[N+](=O)[O-],inactive,inactive,inactive,inactive,inactive,,-29.2%,inactive,inactive,inactive
O=Cc1ccc2c(c1)OCO2,inactive,inactive,inactive,inactive,inactive,,,inactive,inactive,inactive
NCCCNCCCN,inactive,inactive,inactive,inactive,inactive,,,inactive,inactive,inactive
N#CCc1ccccc1,inactive,inactive,inactive,inactive,inactive,,,inactive,inactive,inactive
O=[N+]([O-])c1ccccc1CCl,inactive,inactive,inactive,inactive,inactive,,,inactive,inactive,inactive
C=CCCl,inactive,inactive,inactive,inactive,inactive,,,inactive,inactive,inactive
